# Values joined by “and” are separate entries in the source; they are usually repeats but may differ in a detail not shown here. Equal entries are not always repeated. Records with an inconclusive call do not appear. Entries that show only a call come without a potency. More than one record can exist for a structure, and the calls need not agree. Active and inactive are the calls of the source. Unless noted, calls come from the whole dose curve; as a rule, active = well fitted curve in the direction sought with a large enough effect in the repeat runs; inconclusive = weak or mixed curves; inactive = no such curve, though single readings can be large; an effect the other way counts as inactive or inconclusive.
# Tests used:
# [1] = qHTS assay for small molecule agonists of the p53 signaling pathway (AID 651631; calls by dose curve; note: nearly all actives have a fitted effect of over 15% in size; note: potency is the fitted concentration of half-maximal effect)
# How it was run: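 HCT-116 cells carrying a beta-lactamase reporter under p53 response elements were dosed with compound for 16 h at 37 °C. LiveBLAzer B/G FRET substrate was then added for 2 h at room temperature, and fluorescence intensity was read to detect pathway agonism.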
# [2] = qHTS assay for small molecule agonists of the p53 signaling pathway - cell viability (AID 651633; calls by dose curve; note: nearly all actives have a fitted effect of over 30% in size; note: potency is the fitted concentration of half-maximal effect)
# How it was run: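 p53RE-bla cells, seeded at 4,000 per well and rested 5 h at 37 C/5% CO2, received compounds in DMSO for 16 h at 37 C. CellTiter-Glo was then added, and luminescence was read after 30 min at room temperature to gauge cytotoxicity.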
# [3] = qHTS assay for small molecules that induce genotoxicity in human embryonic kidney cells expressing luciferase-tagged ATAD5 - cell viability (AID 651634; calls by dose curve; note: nearly all actives have a fitted effect of over 25% in size; note: potency is the fitted concentration of half-maximal effect)
# How it was run: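 15.5 hr compound or vehicle exposure of HEK293T cells expressing luciferase-tagged ATAD5 at 37C; live-cell protease activity is read by fluorescence after 30 min of CellTiter-Fluor.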
# [4] = qHTS assay for small molecule disruptors of the mitochondrial membrane potential - cell viability (AID 720634; calls by dose curve; note: nearly all actives have a fitted effect of over 20% in size; note: potency is the fitted concentration of half-maximal effect)
# How it was run: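 In this qHTS format, HepG2 cells plated overnight were pinned with compound, incubated 1 hr, and assayed for ATP luminescence with CellTiter-Glo after m-MPI dye addition.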
# [5] = qHTS assay for small molecule disruptors of the mitochondrial membrane potential (AID 720635); note: potency is the fitted concentration of half-maximal effect
# How it was run: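 HepG2 cells (2,000/well) attached overnight at 37C, then took compound for 1 hr at 37C, 5% CO2. Mito-MPS dye was added for 30 min; fluorescence was read at 490/535 nm (monomers) and 540/590 nm (aggregates).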
# [6] = qHTS assay to test for compound auto fluorescence at 535 nm (green) in HepG2 cells (AID 720675)
# [7] = qHTS assay to test for compound auto fluorescence at 460 nm (blue) in HEK293 cells (AID 720678)
# How it was run: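 Intrinsic compound fluorescence is recorded in live HEK293 cultures after overnight incubation at 37C, 5% CO2, using excitation 405 nm and emission 460 nm. Values are referenced to triamterene.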
# [8] = qHTS assay to test for compound auto fluorescence at 535 nm (green) in HEK293 cells (AID 720680)
# [9] = qHTS assay to test for compound auto fluorescence at 460 nm (blue) in HEK293 cell free culture (AID 720681)
# How it was run: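 Test compounds were pinned into cell-free culture medium (DMEM with 10% FBS) and fluorescence was read directly at Ex/Em 405/460 nm. Signals were expressed as fluorescence equivalents of triamterene, with DMSO vehicle as control.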
# [10] = qHTS assay to test for compound auto fluorescence at 535 nm (green) in HEK293 cell free culture (AID 720682)
# How it was run: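 Green-label autofluorescence (485 nm excitation, 535 nm emission) measured on compound added to cell-free culture medium (DMEM, 10% FBS). Output is expressed relative to fluorescein.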
# [11] = qHTS assay to test for compound auto fluorescence at 590 nm (red) in HEK293 cell free culture (AID 720683)
# How it was run: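 Tox21 10K library compounds were pinned into cell-free DMEM with 10% FBS and fluorescence was read at excitation 540 nm. Activity is expressed as Rose Bengal sodium equivalency.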
# [12] = qHTS assay to test for compound auto fluorescence at 590 nm (red) in HepG2 cell free culture (AID 720684)
# How it was run: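 Ex 540 / Em 590 nm read of compound in cell-free MEM (10% FBS). Rose Bengal sodium reference.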
# [13] = qHTS assay to test for compound auto fluorescence at 460 nm (blue) in HepG2 cell free culture (AID 720685)
# How it was run: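 Cell-free plates of MEM plus 10% FBS received 23 nL compound or DMSO vehicle; blue-channel (405/460 nm) intensity scored against triamterene as reference fluorophore.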
# [14] = qHTS assay to test for compound auto fluorescence at 535 nm (green) in HepG2 cell free culture (AID 720686)
# [15] = qHTS assay to test for compound auto fluorescence at 460 nm (blue) in HepG2 cells (AID 720687)
# How it was run: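 Cells (2,000/well in MEM with 10% FBS) attached overnight at 37 C, then were exposed to compound or DMSO for 1 hr at 37 C, 5% CO2. Fluorescence read at Ex/Em 405/460 nm, expressed as triamterene-equivalent signal.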
# [16] = molecular target: Glucocorticoid receptor (Homo sapiens) (UniProt P04150); assay: qHTS assay to identify small molecule agonists of the glucocorticoid receptor (GR) signaling pathway (AID 720691; active = well fitted activation curve with a large enough effect in the signal ratio in the repeat runs, not every such curve was filed as active; the % refers to the signal ratio); conditions: GR-bla HeLa, beta-lactamase reporter ratio, 18 h; activation: at 62.4 µM (top of the series) unless noted
# Chain of Glucocorticoid receptor (Homo sapiens) (P04150 whole entry, looked up): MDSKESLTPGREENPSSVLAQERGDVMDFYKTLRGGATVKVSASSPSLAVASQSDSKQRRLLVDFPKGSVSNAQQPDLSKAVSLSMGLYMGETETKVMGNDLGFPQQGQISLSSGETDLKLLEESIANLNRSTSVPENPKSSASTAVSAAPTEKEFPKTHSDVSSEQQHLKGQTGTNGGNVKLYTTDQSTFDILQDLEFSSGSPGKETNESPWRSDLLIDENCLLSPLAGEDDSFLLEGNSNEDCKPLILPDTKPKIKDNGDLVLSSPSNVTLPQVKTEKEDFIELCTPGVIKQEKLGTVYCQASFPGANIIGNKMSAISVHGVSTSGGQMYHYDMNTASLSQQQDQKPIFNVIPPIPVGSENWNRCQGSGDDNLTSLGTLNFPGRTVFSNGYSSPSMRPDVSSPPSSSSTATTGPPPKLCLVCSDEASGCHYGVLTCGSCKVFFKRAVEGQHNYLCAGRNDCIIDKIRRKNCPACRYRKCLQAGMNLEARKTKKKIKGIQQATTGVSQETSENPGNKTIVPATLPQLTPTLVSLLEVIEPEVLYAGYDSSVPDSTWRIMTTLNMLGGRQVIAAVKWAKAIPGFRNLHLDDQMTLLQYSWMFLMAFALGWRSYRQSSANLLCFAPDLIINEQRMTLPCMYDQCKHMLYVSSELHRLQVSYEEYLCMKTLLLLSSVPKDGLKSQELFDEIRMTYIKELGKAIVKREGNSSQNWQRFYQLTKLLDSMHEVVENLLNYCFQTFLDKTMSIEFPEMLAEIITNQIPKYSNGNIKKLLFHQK
# How it was run: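 Measures GR pathway activation through a GRE-beta-lactamase reporter stably integrated in HeLa cells, with 18 h compound treatment at 37 C and fluorescence detection using a FRET substrate.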
# [17] = qHTS assay to test for compound auto fluorescence at 590 nm (red) in HepG2 cells (AID 720674)
# How it was run: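 Intrinsic compound fluorescence in the red window (Ex/Em 540/590 nm) is measured in attached HepG2 cells exposed for 1 hr, DMSO vehicle as baseline, benchmarked to Rose Bengal sodium.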
# [18] = molecular target: Glucocorticoid receptor (Homo sapiens) (UniProt P04150); assay: qHTS assay to identify small molecule antagonists of the glucocorticoid receptor (GR) signaling pathway (AID 720692; active = well fitted inhibition curve with a large enough effect in the signal ratio in the repeat runs, not every such curve was filed as active; the % refers to the signal ratio)
# How it was run: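 Tox21 10K library screened in concentration-response for blockade of dexamethasone (5 nM final)-induced GRE-bla reporter activity in HeLa cells; 18 h treatment, fluorescence read.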
# [19] = qHTS assay for small molecules that induce genotoxicity in human embryonic kidney cells expressing luciferase-tagged ATAD5 (AID 651632); note: nearly all actives have a fitted effect of over 15% in size
# How it was run: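 Concentration-response screen for ATAD5 upregulation in HEK293T luciferase reporter cells; 16 hr treatment at 37C, then luminescence after 30 min with Amplite at room temperature.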
# [20] = qHTS assay to test for compound auto fluorescence at 590 nm (red) in HEK293 cells (AID 720679)
# How it was run: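 Red autofluorescence, HEK293 cells: 2,000 cells/well; attach 4-5 hr 37C; add 23 nL cpd or DMSO; incubate o/n 37C 5% CO2; read Ex540/Em590; Rose Bengal sodium reference.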
SMILES,Potency [1],Potency [2],Potency [3],Potency [4],Potency [5],outcome [6],Potency [7],outcome [8],Potency [9],outcome [10],outcome [11],outcome [12],Potency [13],outcome [14],outcome [15],Potency [16],outcome [17],Potency [18],Potency [19],outcome [20]
Cc1cc(O)c2c(c1)C(=O)c1cc(O)cc(O)c1C2=O,10.6 µM (active),inactive and 61.1 µM (active),23.8 µM (active) and 54.5 µM (active),15 µM (active),1.68 µM (active) and 545 nM (active),inactive,inactive,inactive,inactive,inactive,inactive,inactive,inactive,inactive,inactive,inactive,–,–,–,–
CS(=O)(=O)c1ccc([C@@H](O)[C@@H](CO)NC(=O)C(Cl)Cl)cc1,inactive,inactive,inactive,inactive,–,inactive,inactive,inactive,inactive,inactive,inactive,inactive,inactive,inactive,inactive,inactive,inactive,inactive,–,–
CCCCCCCCCCCCN,inactive,–,–,inactive,–,inactive,inactive,inactive,inactive,inactive,inactive,inactive,inactive,inactive,inactive,inactive,inactive,inactive,inactive,inactive
CC1Cc2ccccc2N1NC(=O)c1ccc(Cl)c(S(N)(=O)=O)c1 (configuration not stated),inactive,–,inactive,inactive,–,inactive,inactive,inactive,inactive,inactive,inactive,inactive,inactive,inactive,inactive,–,–,–,inactive,–
Oc1ccc(OCc2ccccc2)cc1,9.02 µM (active),–,inactive,inactive,10.1 µM (active) and 23.8 µM (active),inactive,inactive,inactive,inactive,inactive,inactive,inactive,inactive,inactive,inactive,inactive,inactive,–,–,inactive
OCC#CCO,inactive,inactive,inactive,inactive,inactive,inactive,inactive,inactive,inactive,inactive,inactive,inactive,inactive,inactive,inactive,inactive,inactive,inactive,–,–
Cc1cc(Cc2ccc(N)c(C)c2)ccc1N,inactive,inactive,inactive,–,–,inactive,inactive,inactive,inactive,inactive,inactive,inactive,inactive,inactive,–,inactive,–,inactive,–,–
CCCCC(CC)COC(=O)/C=C\C(=O)OCC(CC)CCCC (configuration not stated),inactive,inactive,inactive,inactive,inactive,inactive,inactive,inactive,inactive,inactive,inactive,inactive,inactive,inactive,inactive,inactive,inactive,–,–,inactive
CC(C)(C)C1CCC(O)CC1 (configuration not stated),inactive,inactive,inactive,inactive,–,inactive,inactive,inactive,inactive,inactive,inactive,inactive,inactive,inactive,inactive,inactive,–,inactive,–,inactive
CC(C)Cc1ccccc1,inactive,inactive,inactive,inactive,–,inactive,inactive,inactive,inactive,inactive,inactive,inactive,inactive,inactive,–,inactive,inactive,inactive,–,inactive
CCCCC/C=C\C/C=C\CCCCCCCC(=O)OC,inactive,inactive,inactive,inactive,–,inactive,inactive,inactive,inactive,inactive,inactive,inactive,inactive,inactive,–,–,–,–,–,inactive
O=S(=O)(O)CCS,inactive,–,inactive,inactive,–,inactive,inactive,inactive,inactive,inactive,inactive,inactive,inactive,inactive,inactive,inactive,–,inactive,inactive,inactive
Cc1ccc(N)c(S(=O)(=O)O)c1,inactive,inactive,inactive,inactive,inactive,inactive,inactive,inactive,inactive,inactive,inactive,inactive,inactive,inactive,inactive,inactive,–,inactive,–,inactive
CN(C)c1ccc(C(=N)c2ccc(N(C)C)cc2)cc1,4.28 µM (active) and 5.88 µM (active),inactive,48 µM (active) and 46.7 µM (active),inactive,27 µM (active) and 46.7 µM (active),inactive,inactive,inactive,–,inactive,inactive,inactive,inactive,inactive,–,inactive,–,–,–,inactive
CCOC(=O)[C@H](CCc1ccccc1)N[C@@H](C)C(=O)N1Cc2ccccc2C[C@H]1C(=O)O,inactive,–,inactive,inactive,–,inactive,inactive,inactive,inactive,inactive,inactive,inactive,inactive,inactive,–,inactive,inactive,inactive,inactive,inactive
CCCCC(CC)C(=O)OCCOCCOCCOC(=O)C(CC)CCCC (configuration not stated),inactive,inactive,inactive,inactive,–,inactive,inactive,inactive,inactive,inactive,inactive,inactive,inactive,inactive,inactive,inactive,inactive,inactive,–,–
c1ccc2ccccc2c1,inactive,inactive,inactive,inactive,–,inactive,inactive,inactive,inactive,inactive,inactive,inactive,inactive,inactive,–,–,–,–,–,inactive
